# Most compounds without a hit are left out; they make up all but 19% or so of the library.
# TGFb SMAD3 inh: qHTS for Inhibitors of TGF-b. 1.2% of 410,000 active. Potency, µM (highest dose often 46.1 µM), for the others: at the highest dose activity, negative = inhibition, hits mostly inhibitors. HepG2 CAGA-GFP TGF-b/SMAD3 reporter, GFP fluorescence, 18 h; TGF-beta stimulated, 500 pg/mL final; further: potency means the concentration at half of the fitted maximal effect; on the % scale 0 is the no-effect control and ±100 the full control effect; nearly all actives have a fitted effect of over 65% in size
#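 GFP signal (ex488/em500-530) from TGF-beta-stimulated HEPG2 CAGA-GFP cells, 500 pg/mL final, 18 h at 37 degrees C in DMEM plus 1% FBS, normalized to unstimulated and DMSO-stimulated controls.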
# DT40 TDP1 CPT: qHTS for Inhibitors of human tyrosyl-DNA phosphodiesterase 1 (TDP1): qHTS in cells in presence of CPT. Potency, µM (titrated, usually from 46.2 µM), for inactives: top-dose activity change, negative = growth inhibition, usual class: inhibitors. chicken DT40 Tdp1-/-;hTDP1 cells + 20 nM CPT, ATP luminescence, 48 h. 12% of 420,000 active. AID 686979, 2013; further: potency means the concentration at half of the fitted maximal effect; on the % scale 0 is the no-effect control and ±100 the full control effect; nearly all actives have a fitted effect of over 55% in size
#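 Chicken DT40 Tdp1-/- cells stably complemented with human TDP1 were seeded at 400 cells/well in medium containing 20 nM camptothecin, exposed to pin-transferred compounds, and grown at 37 °C for at least 48 hr. Viability was read as ATP luminescence.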
# IL1B secr inh: qHTS for Inhibitors of Inflammasome Signaling: IL-1-beta AlphaLISA Primary Screen | activity change, % at 57.5 µM | 4.7% of 360,000 active | THP-1 LPS/ATP IL-1B secretion, AlphaLISA, 16 h; stronger effect = lower value | AID 743279, 2014; in the data active means activity change below about -50%; inconclusive means mostly about -30% to -49%; further: on the % scale 0 is the no-effect control and ±100 the full control effect
#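 THP-1 cells pretreated 1 hr with compounds (up to 57.5 uM final), then stimulated with LPS (250 ng/mL final) plus ATP (1.25 mM final); secreted IL-1B measured by AlphaLISA after 16 hr, decreased signal indicating inhibition.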
# DT40 TDP1 no CPT: qHTS for Inhibitors of human tyrosyl-DNA phosphodiesterase 1 (TDP1): qHTS in cells in absence of CPT; Potency, µM (highest dose often 46.2 µM), without a hit: at the top dose activity change, negative = growth inhibition, most hits filed as inhibitors; AID 686978, 2013; 15% of 420,000 active; DT40 Tdp1-/- hTDP1 cells, no CPT, ATP luminescence, 48 h; further: potency means the concentration at half of the fitted maximal effect; on the % scale 0 is the no-effect control and ±100 the full control effect; nearly all actives have a fitted effect of over 55% in size
#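 No-CPT arm: Tdp1-/-;hTDP1 DT40 cells (400/well) plus compounds, incubated ≥48 hr at 37 °C. Readout CellTiter-Glo luminescence.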
# TDP1 block: qHTS Assay for Inhibitors of Tyrosyl-DNA Phosphodiesterase (TDP1). Tyrosyl-DNA phosphodiesterase 1 (Homo sapiens), Q9NUW8. recombinant TDP1, AlphaScreen DNA substrate cleavage. Potency, µM (top dose mostly 130 µM), without a hit: at the highest dose activity change, negative = inhibition, actives largely listed as inhibitors. 0.28% of 350,000 active; further: potency means the concentration at half of the fitted maximal effect; on the % scale 0 is the no-effect control and ±100 the full control effect; nearly all actives have a fitted effect of over 40% in size
# Target sequence (Q9NUW8 whole entry, looked up): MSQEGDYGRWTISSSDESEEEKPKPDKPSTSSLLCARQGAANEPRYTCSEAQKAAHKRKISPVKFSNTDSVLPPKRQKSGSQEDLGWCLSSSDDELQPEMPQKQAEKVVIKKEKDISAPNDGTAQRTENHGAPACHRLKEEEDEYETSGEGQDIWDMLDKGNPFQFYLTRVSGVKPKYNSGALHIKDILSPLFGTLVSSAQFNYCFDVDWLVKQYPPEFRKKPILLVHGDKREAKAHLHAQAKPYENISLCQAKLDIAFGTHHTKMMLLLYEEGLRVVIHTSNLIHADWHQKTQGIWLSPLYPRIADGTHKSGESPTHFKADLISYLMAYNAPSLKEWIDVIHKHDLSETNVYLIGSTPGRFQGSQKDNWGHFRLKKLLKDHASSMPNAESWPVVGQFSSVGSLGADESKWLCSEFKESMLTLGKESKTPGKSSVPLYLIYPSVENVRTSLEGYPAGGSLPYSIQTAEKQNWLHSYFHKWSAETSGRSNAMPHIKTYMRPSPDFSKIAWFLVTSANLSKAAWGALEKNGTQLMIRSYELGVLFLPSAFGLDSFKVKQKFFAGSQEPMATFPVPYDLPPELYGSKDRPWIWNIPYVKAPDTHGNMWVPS
#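 Recombinant E. coli-expressed Tdp1 (1 nM) preincubated with compound 15 min at RT, then 5'-biotin/3'-phosphotyrosine-FITC DNA substrate (15 nM) added for 5 min. AlphaScreen beads (10 ug/ml) added, 10 min RT; tyrosine-FITC cleavage read as signal loss.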
# HepG2 tox: qHTS for Inhibitors of TGF-b: Cytotox Counterscreen | HepG2 CAGA-GFP viability, ATP luminescence, 18 h | Potency, µM (doses to about 46.1 µM), without a hit: at the top dose activity change, negative = cytotoxicity, actives largely listed as cytotoxic | 0.76% of 410,000 active | AID 588856, 2011; further: potency means the concentration at half of the fitted maximal effect
#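 CellTiter-Glo luminescence gave cytotoxicity after 18 hours at 37 degrees C. The cells were HepG2 CAGA-GFP in 1% FBS DMEM, stimulated with 500 pg/mL TGF-beta after compound addition. %Activity was normalised to no-cell wells (complete cell-killing) and DMSO (no toxicity), and curves were fitted and classified.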
# Active calls of the source: *; u = inconclusive; x = no result given; [ ] = remark or other dose. Unless noted, the call rests on the fitted dose curve; in most records, active means well fitted curve in the direction sought with a large enough effect; inconclusive means small, poorly fitted or top-dose-only effect, or another doubt; inactive means no such curve, though single readings can be large; an effect the other way counts as inactive or inconclusive.
SMILES,TGFb SMAD3 inh,DT40 TDP1 CPT,IL1B secr inh,DT40 TDP1 no CPT,TDP1 block,HepG2 tox
O=C1C2=CC[C@H]3C(=O)N(Cc4ccccc4)C(=O)[C@@H]3[C@@H]2[C@H](O)[C@@H]2O[C@H]12,x,x,x,x,2.6%[21 µM],x
COc1ccc(/C=N/NC(=O)c2ccc(OC)c(OC)c2)cc1COc1c(F)c(F)c(F)c(F)c1F,0.0%,16.4µM*,32.0,u,2.8%,-27.0%
Cc1cccn2c(=O)c3cc(C(=O)NCC4CCCO4)c(=N)n(CCc4ccccc4)c3nc12 (centres undefined),7.7%,16.4µM*,34.7,-83.1%,x,-3.7%
Cc1c(C(=O)N2CCC(C)CC2)c(S(=O)(=O)Nc2cccc(C(F)(F)F)c2)c(C)n1C,-32.6%,u,x,u,6.2%,-10.6%
COc1ccc2oc(C(=O)OCC(=O)NC3CCCCC3)c(C)c2c1,-19.4%,-7.5%,-2.8,-6.1%,-2.6%[0.505 µM],-4.3%
CC1CCN(C(=O)Cn2cc(SCC(=O)NCc3ccccc3Cl)c3ccccc32)CC1,0.0%,u,x,u,2.6%,-11.4%
CCC(=O)N1c2ccc(S(=O)(=O)N3CCN(c4ccc([N+](=O)[O-])cc4)CC3)cc2CC1C (centres undefined),u,9.2µM*,5.0,7.31µM*,4.3%,-36.0%
Nc1ccccc1O,u,u,-3.4,16.4µM*,0.1%,15.8µM*
CCCOc1ccccc1C1Oc2nc(SC)nnc2-c2ccccc2N1C(C)=O (centres undefined),-13.6%,x,x,x,x,-27.0%
O=C(COc1cc(F)ccc1[N+](=O)[O-])NCCN1C(=O)CSC1=O,2.0%,8.2%,u,11.8%,1.0%,2.9%
CCOC(=O)Cn1c(CN(C)Cc2ccccc2)nc2c1c(=O)n(C)c(=O)n2C,0.7%,9.2µM*,-10.5,11.6µM*,x,-15.2%
Cn1c(CCNC(=O)c2cc(COc3ccc(F)c(F)c3)on2)nc2ccccc21,-0.9%,u,-9.3,u,0.8%,-19.8%
CC1=C(C(=O)N(C)C)CC(CC(=O)NC(c2ccccc2)c2ccccc2)C(=O)N1Cc1ccc(F)cc1 (centres undefined),10.9%,u,22.5,18.4µM*,x,-15.3%
O=[N+]([O-])c1cccc(S(=O)(=O)N2CCN(c3nc(-c4ccccc4)nc4ccccc34)CC2)c1,0.9%,-0.7%,x,-8.3%,3.5%,3.3%
COc1ccc(-c2c[n+]3c(n2-c2ccccc2)SCC3)cc1OC,-3.8%,-2.3%,43.8,u,0.0%,1.3%
CCOC(=O)Cc1ccc(NC(=O)N2CCOc3ccc(C)cc32)cc1,u,u,x,u,5.2%,-11.6%
Cn1c(=O)cc(SCC(=O)N2CCN(c3ccccn3)CC2)c2ccccc21,-1.7%,u,-50.2*,u,7.3%,-21.5%
Cc1cc(-c2nn(-c3ccccc3F)cc2CN2CCN(c3ccccn3)CC2)c(C)s1,-14.1%,13µM*,u,11.6µM*,2.7%,-29.1%
CCN(CC)c1c([N+](=O)[O-])c(=O)n(CC)c2ccccc12,-33.9%,u,0.0,20.6µM*,x,-27.7%
O=C1C=C(c2cccc(O)c2)C[C@@H](c2ccc(F)cc2)C1,-17.6%,20.6µM*,-12.2,u,0.3%,-19.5%
CC(=O)N(C)Cc1ccc(C(=O)CCl)cc1,-16.0%,1.03µM*,-105.8*,0.92µM*,3.8%,7.5%
O=C(Cn1c(-c2ccccc2)noc1=O)Nc1ccc(N2CCCCCC2)cc1,3.0%,15.8µM*,2.9,17.8µM*,11.3%,0.6%

# Bioassay records from PubChem BioAssay.
